# In the antibiotic and cytotoxicity screens of Wong et al. (2023):
# Out of some 39,000 compounds screened, about 3,300 (8.5%) were called active. For the sample, actives were picked, then their nearest neighbours and some compounds at random.
# System: HepG2
# Test: cytotoxicity call (relative viability < 0.9)
# Settings: 10 µM
row,SMILES,cytotoxicity call
1,Cc1noc(C)c1S(=O)(=O)Nc1ccc2c(c1)C(=O)N([C@H](C)CO)C[C@H](C)[C@H](CN(C)C(=O)Nc1ccc(C(F)(F)F)cc1)OCCCC[C@H](C)O2,inactive
2,CN(C)Cc1cn(CC[C@H]2CC[C@@H](NS(=O)(=O)c3ccccc3)[C@@H](CO)O2)nn1,inactive
3,O=C(C[C@H]1CC[C@H]2[C@@H](COC[C@@H](O)CN2C(=O)Nc2ccc(Cl)c(Cl)c2)O1)NCc1ccncc1,inactive
4,Cc1ccc(S(=O)(=O)Nc2ccc3c(c2)C(=O)N([C@@H](C)CO)C[C@@H](C)[C@@H](CN(C)S(C)(=O)=O)O3)cc1,inactive
5,COc1ccc(NC(=O)N2C[C@H](O)COC[C@@H]3O[C@H](CC(=O)NC4Cc5ccccc5C4)CC[C@H]32)cc1,inactive
6,C[C@H](CO)N1C[C@H](C)[C@H](CN(C)CC2CCCCC2)OCCCC[C@H](C)Oc2ccc(NC(=O)NC3CCCCC3)cc2C1=O,inactive
7,COc1ccc(S(=O)(=O)N(C)C[C@@H]2Oc3ccc(NS(=O)(=O)c4ccc(F)cc4)cc3C(=O)N([C@@H](C)CO)C[C@H]2C)cc1,inactive
8,NCCn1nc([C@H]2CCN(C(=O)c3csc4c3CCCC4)C2)c2nccnc21,inactive
9,Cc1noc(C)c1S(=O)(=O)N(C)C[C@@H]1OCCCC[C@@H](C)Oc2ccc(NC(=O)Nc3ccccc3)cc2C(=O)N([C@H](C)CO)C[C@H]1C,inactive
10,Cc1cc(C)c(NC(=O)[C@@H](N)Cc2ccccc2)c(Cl)c1,active
11,CN1CCCC1CCOC(C)(c1ccccc1)c1ccc(Cl)cc1.O=C(O)C=CC(=O)O (configuration not stated),active
12,COc1c(O[C@@H]2O[C@H](CO)[C@@H](O)[C@H](O)[C@H]2O)cc2oc(-c3ccc(O)c(O)c3)c(O)c(=O)c2c1O,inactive
13,OCC1OC(OCCc2ccc(O)cc2)C(O)C(O)C1O (configuration not stated),inactive
14,COc1cccc2c1C(=O)c1c(O)c3c(c(O)c1C2=O)CC(O)(C(C)=O)CC3OC1CC(N)C(O)C(C)O1.Cl (configuration not stated),active
15,C[C@@H]1CCCCO[C@@H](CN(C)C(=O)Nc2ccccc2)[C@H](C)CN([C@H](C)CO)C(=O)c2cc(NC(=O)NC3CCCCC3)ccc2O1,inactive
16,Nc1cnc(Cl)nc1N,inactive
17,Cc1noc(C)c1NC(=O)Nc1ccc2c(c1)CC(=O)N([C@@H](C)CO)C[C@H](C)[C@@H](CN(C)Cc1ccc(Oc3ccccc3)cc1)O2,inactive
18,Cc1noc(C)c1S(=O)(=O)Nc1ccc2c(c1)C(=O)N([C@H](C)CO)C[C@@H](C)[C@@H](CN(C)Cc1ccc(Cl)c(Cl)c1)OCCCC[C@H](C)O2,active
19,COc1ccc(NC(=O)Nc2ccc3c(c2)C(=O)N([C@H](C)CO)C[C@H](C)[C@H](CN(C)C(=O)Nc2ccc4c(c2)OCO4)OCCCC[C@@H](C)O3)cc1,inactive
20,CCCNC(=O)N1C[C@H](O)COC[C@@H]2O[C@@H](CC(=O)N3CCOCC3)CC[C@H]21,inactive
21,COc1ccc(NC(=O)Nc2ccc3c(c2)C(=O)N([C@@H](C)CO)C[C@H](C)[C@H](CN(C)Cc2ccccc2)OCCCC[C@H](C)O3)cc1,inactive
22,C[C@H]1CN([C@@H](C)CO)S(=O)(=O)c2ccc(C#CC3(O)CCCC3)cc2O[C@@H]1CN(C)C(=O)Nc1ccccc1,inactive
23,CC(=O)N[C@@H](CC(C)C)C(=O)O [listing 2 of 2 here],inactive
24,COc1ccc(S(=O)(=O)N[C@@H](CNc2nc(C)nc(N3CCC(c4ccc5c(n4)NCCC5)CC3)c2C)C(=O)O)cc1,active

row,SMILES,cytotoxicity call
1,C=CCNC(=O)[C@@H]1[C@H]2C(=O)O[C@H](c3ccccc3)[C@H](c3ccccc3)N2[C@H](c2ccccc2OCCO)[C@@]12C(=O)Nc1ccc(C#CC3=CCCCC3)cc12,inactive
2,C[C@@H]1CN([C@H](C)CO)C(=O)c2cccc(NC(=O)c3nc4ccccc4s3)c2O[C@H]1CN(C)C(=O)Nc1ccc(F)cc1,inactive
3,CCC1OC(=O)C(C)C(OC2CC(C)(OC)C(O)C(C)O2)C(C)C(OC2OC(C)CC(N(C)C)C2O)C(C)(O)CC(C)C(=O)C(C)C(O)C1(C)O (configuration not stated),inactive
4,CC(C)NC(=O)Nc1cccc2c1O[C@H](CN(C)Cc1ccc(C(=O)O)cc1)[C@H](C)CN([C@H](C)CO)C2=O,inactive
5,COCC#Cc1ccc2c(c1)O[C@H](CN(C)C(=O)CN(C)C)[C@H](C)CN([C@H](C)CO)S2(=O)=O,inactive
6,Cc1noc(C)c1S(=O)(=O)Nc1ccc2c(c1)C(=O)N([C@H](C)CO)C[C@H](C)[C@@H](CN(C)C(=O)Nc1cccc3ccccc13)OCCCC[C@@H](C)O2,inactive
7,O=C(C[C@@H]1C=C[C@@H](NS(=O)(=O)c2ccccc2)[C@H](CO)O1)NCc1ccncn1,inactive
8,Cc1noc(C)c1NC(=O)N(C)C[C@@H]1OCCCC[C@@H](C)Oc2ccc(NC(=O)NC3CCCCC3)cc2C(=O)N([C@H](C)CO)C[C@@H]1C,inactive
9,CCCCC[C@H]1C[C@H](O[C@H]2O[C@@H](CO)[C@@H](O)[C@@H](O)[C@@H]2O)CC(=O)O1,inactive
10,C[C@H]1CN([C@@H](C)CO)C(=O)Cc2cc(NC(=O)NC3CCCCC3)ccc2O[C@H]1CN(C)S(C)(=O)=O,inactive
11,C[C@@H]1CN([C@H](C)CO)C(=O)c2cc(NC(=O)Cc3cn(C)c4ccccc34)ccc2O[C@@H]1CN(C)Cc1ccc(Cl)c(Cl)c1,active
12,Nc1ncnc2c1ncn2[C@@H]1O[C@H](CO)C[C@H]1O,inactive
13,COc1ccc(CN(C)C[C@H]2Oc3ccc(NC(=O)Nc4cccc5ccccc45)cc3CC(=O)N([C@@H](C)CO)C[C@@H]2C)cc1,active
14,C[C@H]1CN([C@@H](C)CO)C(=O)c2cc(C#CCN(C)C)cnc2O[C@H]1CN(C)S(C)(=O)=O,inactive
15,C[C@H](O)C#Cc1ccc2c(c1)O[C@H](CN(C)C(=O)c1ccncc1)[C@@H](C)CN([C@@H](C)CO)S2(=O)=O,inactive
16,C[C@@H]1CN([C@H](C)CO)C(=O)c2cccc(NC(=O)c3ccc(-c4nccs4)cc3)c2O[C@@H]1CN(C)Cc1ccc(C(=O)O)cc1,inactive
17,C[C@H](CO)N1C[C@H](C)[C@@H](CN(C)S(=O)(=O)c2cccc(F)c2)Oc2ncc(C#CC3(O)CCCC3)cc2C1=O,inactive
18,COc1ccc(CN(C)C[C@@H]2Oc3ccc(NC(=O)Nc4cccc5ccccc45)cc3CC(=O)N([C@H](C)CO)C[C@@H]2C)cc1,inactive
19,C[C@@H]1CN([C@H](C)CO)C(=O)c2cc(C3=CCCCC3)cnc2O[C@H]1CN(C)C(=O)CN1CCOCC1,active
20,Nc1ncnc2c1ncn2[C@@H]1O[C@H](COP(=O)(O)OP(=O)(O)OP(=O)(O)OP(=O)(O)OC[C@H]2O[C@@H](n3cnc4c(N)ncnc43)[C@H](O)[C@@H]2O)[C@@H](O)[C@H]1O,active
21,CN(C)CC(=O)N[C@@H]1CC[C@@H](CCNS(=O)(=O)c2ccccc2)O[C@@H]1CO,active
22,C[C@H]1CN([C@@H](C)CO)S(=O)(=O)c2ccc(C#Cc3ccc(F)cc3)cc2O[C@H]1CN(C)S(=O)(=O)c1cn(C)cn1,inactive
23,Cc1ccc(-c2cnc3c(c2)C(=O)N([C@H](C)CO)C[C@H](C)[C@@H](CN(C)C(=O)Cc2ccncc2)O3)cc1,inactive
24,COc1ccc(NC(=O)N(C)C[C@H]2Oc3ccc(NC(=O)Nc4ccc(C(F)(F)F)cc4)cc3C(=O)N([C@H](C)CO)C[C@@H]2C)cc1,inactive

row,SMILES,cytotoxicity call
1,COc1ccc(NC(=O)Nc2ccc3c(c2)CC(=O)N([C@@H](C)CO)C[C@H](C)[C@@H](CN(C)Cc2ccc(C(=O)Nc4ccccc4N)cc2)O3)cc1,inactive
2,CCN([NH2+][O-])c1ccc(O)c(O)c1,inactive
3,CN(C)CCCNC(=O)C[C@H]1CC[C@H]2[C@@H](COC[C@@H](O)CN2S(=O)(=O)c2ccccc2)O1,inactive
4,COc1ccc(NC(=O)N(C)C[C@H]2OCCCC[C@H](C)Oc3ccc(NS(=O)(=O)c4ccc(C)cc4)cc3C(=O)N([C@H](C)CO)C[C@@H]2C)cc1,inactive
5,C[C@@H]1CN([C@H](C)CO)C(=O)c2c(c3ccccc3n2C)-c2ccccc2CO[C@@H]1CN(C)C(=O)Nc1ccc(F)cc1,inactive
6,O=C(C[C@H]1C[C@@H]2c3cc(NC(=O)Nc4ccc(C(F)(F)F)cc4)ccc3O[C@@H]2[C@@H](CO)O1)NC1CCCCC1,inactive
7,COc1ccc(NC(=O)N(C)C[C@@H]2Oc3c(NC(=O)c4ccc(-c5nccs5)cc4)cccc3C(=O)N([C@@H](C)CO)C[C@H]2C)cc1,inactive
8,C[C@@H]1CN([C@@H](C)CO)C(=O)c2cc(NC(=O)Nc3ccccc3)ccc2O[C@@H](C)CCCCO[C@H]1CN(C)Cc1ccncc1,inactive
9,C[C@@H]1CN([C@H](C)CO)C(=O)c2cccc(NC(=O)Nc3ccc(C(F)(F)F)cc3)c2O[C@@H]1CN(C)C(=O)Nc1ccc(C(F)(F)F)cc1,inactive
10,O=C(CCCCCCC(=O)NO)NO,inactive
11,O=C(C[C@H]1CC[C@H](NC(=O)Cc2ccccn2)[C@H](CO)O1)NCCc1ccncc1,inactive
12,C[C@H]1CN([C@@H](C)CO)C(=O)Cc2cc(NC(=O)Cc3cn(C)c4ccccc34)ccc2O[C@@H]1CN(C)C,inactive
13,C[C@@H]1CN([C@@H](C)CO)S(=O)(=O)c2ccc(-c3ccncc3)cc2O[C@H]1CN(C)Cc1ccc(Oc2ccccc2)cc1,active
14,C[C@@H]1CN([C@H](C)CO)C(=O)c2cccc(NC(=O)c3ccc(-c4nccs4)cc3)c2O[C@H]1CN(C)CC1CCCCC1,active
15,C[C@@H]1CN([C@H](C)CO)C(=O)c2cc(NC(=O)Nc3ccccc3)ccc2O[C@H]1CN(C)S(=O)(=O)c1cn(C)cn1,active
16,CN(C)CCCNC(=O)C[C@@H]1CC[C@H]2[C@@H](COc3ccc(NC(=O)c4ccc5c(c4)OCO5)cc3C(=O)N2C)O1,inactive
17,C[C@@H]1CN([C@@H](C)CO)C(=O)c2cc(NC(=O)NC3CCCCC3)ccc2O[C@H]1CN(C)Cc1ccc(C(F)(F)F)cc1,inactive
18,C=CCOC(=O)[C@H]1[C@@H]2C(=O)O[C@@H](c3ccccc3)[C@@H](c3ccccc3)N2[C@@H](c2ccc(OCCOC(=O)[C@H]3C[C@H]4C(=O)N[C@@H](CCCCNC(C)=O)C(=O)N4[C@H]3c3cccc(OCCO)c3)cc2)[C@]12C(=O)Nc1ccc(I)cc12,inactive
19,C[C@@H]1CN([C@H](C)CO)C(=O)Cc2cc(NS(=O)(=O)c3ccc(Cl)cc3)ccc2O[C@H]1CN(C)S(C)(=O)=O,inactive
20,O=C1OC(=O)[C@H]2[C@@H]1[C@H]1CC[C@H]2O1,active
21,CC(=O)N1CCCC(=O)CC1,inactive
22,Cc1ccc(S(=O)(=O)Nc2ccc3c(c2)CC(=O)N([C@H](C)CO)C[C@H](C)[C@@H](CN(C)S(=O)(=O)c2ccccc2)O3)cc1,inactive
23,Cc1noc(C)c1NC(=O)Nc1cccc2c1O[C@@H](CN(C)S(=O)(=O)c1ccccc1)[C@@H](C)CN([C@@H](C)CO)C2=O,inactive
24,CC(=O)N[C@@H](CC(C)C)C(=O)O [listing 1 of 2 here],inactive
